Assay results taken from the supplement of paper PMC6555819.

Tests used:
Test in all cases: PBM binding z-score (relative to random genomic background probes); higher = stronger binding; sequences stand for … in GC…GCGATTGACAGCGTAGAATGAAGG
[1] = system: FXR:RXRa (NR concentration 270 nM, RXRa partner concentration 90 nM)
How it was run: (§1)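 Antibodies against each partner of ligand-free nuclear receptor dimers (one per run) detected binding on custom Agilent 4×180K protein-binding microarrays after 1 h incubation. The double-stranded probes had 34-nt variable regions carrying direct-repeat seeds, single-nucleotide variants, half-site ablations and random human genomic background sequences. Binding z-scores, from regression-normalized fluorescence, use the random background probes as reference.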

[2] = system: LXRa:RXRa (NR concentration 270 nM, RXRa partner concentration 90 nM)
How it was run: as §1

[3] = system: LXRa homodimer (NR concentration 270 nM)
How it was run: as §1

[4] = system: LXRb:RXRa (NR concentration 270 nM, RXRa partner concentration 90 nM)
How it was run: as §1

[5] = system: LXRb homodimer (NR concentration 270 nM)
How it was run: as §1

[6] = system: PPARa:RXRa (NR concentration 270 nM, RXRa partner concentration 90 nM)
How it was run: as §1

[7] = system: PPARg:RXRa (NR concentration 180 nM, RXRa partner concentration 90 nM)
How it was run: as §1

[8] = system: PPARg:RXRa 270nM:90nM, anti-RXR (NR concentration 270 nM, RXRa partner concentration 90 nM)
How it was run: as §1

[9] = system: PPARg:RXRa 30nM:10nM, anti-RXR (NR concentration 30 nM, RXRa partner concentration 10 nM)
How it was run: as §1

[10] = system: PPARg:RXRa 90nM:30nM, anti-RXR (NR concentration 90 nM, RXRa partner concentration 30 nM)
How it was run: as §1

[11] = system: PPARg:RXRa DBDmut IVT, anti-RXR (DBD mutation: RXRa K156A/R161A, NR concentration 270 nM, RXRa partner concentration 90 nM)
How it was run: as §1

[12] = system: PPARg:RXRa IVT, anti-PPARg (NR concentration 270 nM, RXRa partner concentration 90 nM)
How it was run: as §1

[13] = system: PPARg DBDmut:RXRa IVT, anti-PPARg (DBD mutation: PPARg1 K132A/R137A, NR concentration 270 nM, RXRa partner concentration 90 nM)
How it was run: as §1

[14] = system: PPARg DBDmut IVT, anti-PPARg (DBD mutation: PPARg1 K132A/R137A, NR concentration 270 nM)
How it was run: as §1

[15] = system: PPARg homodimer (NR concentration 180 nM)
How it was run: as §1

[16] = system: PXR:RXRa (NR concentration 270 nM, RXRa partner concentration 90 nM)
How it was run: as §1

[17] = system: PXR homodimer (NR concentration 270 nM)
How it was run: as §1

[18] = system: RARa:RXR (NR concentration 270 nM, RXRa partner concentration 90 nM)
How it was run: as §1

[19] = system: RARa homodimer (NR concentration 270 nM)
How it was run: as §1

[20] = system: RARb:RXRa (NR concentration 270 nM, RXRa partner concentration 90 nM)
How it was run: as §1

Sequence	PBM binding z-score [1]	PBM binding z-score [2]	PBM binding z-score [3]	PBM binding z-score [4]	PBM binding z-score [5]	PBM binding z-score [6]	PBM binding z-score [7]	PBM binding z-score [8]	PBM binding z-score [9]	PBM binding z-score [10]	PBM binding z-score [11]	PBM binding z-score [12]	PBM binding z-score [13]	PBM binding z-score [14]	PBM binding z-score [15]	PBM binding z-score [16]	PBM binding z-score [17]	PBM binding z-score [18]	PBM binding z-score [19]	PBM binding z-score [20]
ATCGAAAGGTCGACGAGGTGAGTGTACACCGTTT	4.72	3.35	0.236	2.78	0.198	4.42	2.9	3.72	1.14	2.63	1.06	2.45	1.21	0.365	1.48	3.37	1.03	3.93	0.268	3.89
CATATTAGTTGACCATAAGGGCAACCGAAGCTCG	1.05	0.784	0.591	0.601	0.928	0.55	0.779	0.866	0.713	0.78	0.59	1.02	1.7	1.43	1.42	0.825	0.678	1.19	1.93	1.8
GCTGCTAGGTCAACTTATGGTCAGCTAAAGCTCG	4.49	2.98	0.539	2.52	0.4	3.87	2.95	3.14	0.913	2.31	4.77	4.25	-0.352	-0.235	2.49	2.17	-0.587	3.6	0.316	4.4
AATACAGGGTCCCTAGGCCAGAGTAGGTACGAAT	-0.341	-0.334	-0.145	-0.634	-0.575	-0.299	0.603	0.00679	0.133	0.0597	-0.243	0.245	-0.698	-1.31	-0.659	-0.49	-0.525	-0.409	0.104	0.138
AGAACGAGGGCACGCTGCGTTGATAGCAGAGTAG	0.623	0.419	-0.7	-0.144	-0.905	1.75	1.89	1.74	0.373	1	4.17	3.95	0.425	-0.427	0.0277	0.123	-0.527	0.344	-0.962	2.52
TCTTGTAGATCAAGCAGGTTAAGAAAGCCTGAGT	0.0308	0.414	-0.381	0.385	-0.415	0.741	-0.57	1.21	2.46	1.7	1.72	0.78	0.218	0.401	0.138	0.519	0.388	0.546	-0.0455	0.228
ACTAGTTGATCAGCTGAGGTCACACACAATTCGG	3.31	2.93	1.91	3.51	0.605	3.89	1.6	2.33	0.574	1.42	0.672	2.14	0.806	1.68	2.57	4.97	2.19	4.95	0.417	3.22
